Calls of active or inactive are those of the source. The call rests on the fitted dose curve; in most records, active means well fitted inhibition curve with a large enough effect; inconclusive means small, poorly fitted or top-dose-only effect; inactive means flat fitted curve, though single readings scatter.
These compounds were tested on Nanoluciferase (engineered Oplophorus gracilirostris luciferase) (assay: Primary Nanoluciferase (NLuc) qHTS assay for identification of artifact compounds. (AID 1845222)). Conditions: NLuc-conditioned medium, Nano-Glo luminescence, 5 min; series mostly up to 54.1 µM; activity, negative = inhibition: at the top concentration.
Description: PI: Alexander Tropsha Ph.D.
UNC Eshelman School of Pharmacy
University of North Carolina, Chapel Hill, North Carolina
Hits from high-throughput screening (HTS) of chemical libraries are often false positives due to their interference with the assay detection technology. In response to this problem, we generated the largest publicly available library of chemical liabilities and developed a free webtool to predict HTS artifacts, both of which are described herein. More specifically, we generated, curated, and integrated HTS datasets for thiol reactivity, redox activity, and luciferase (firefly and nano) activity. Using these curated datasets, we developed and validated several Quantitative Structure-Interference Relationship (QSIR) models to predict nuisance behavior. […] These models were employed for virtual profiling of the National Center for Advancing Translational Science's (NCATS) in-house library, and 256 compounds for each assay were selected for the experimental validation of nuisance behavior. The BA for these external predictions ranged from 58 to 78% for compounds within the applicability domains of the models. […] The models developed in this study, along with aggregation models previously developed by our group (SCAM Detective) were implemented in "Liability Predictor," an online tool which may be used as part of chemical library design or for triaging HTS hits. Both the models and the curated datasets are publicly available at https://liability.mml.unc.edu/.
SEQUENCE No. (e.g., 1, 2, 3, etc.); […] (e.g., Cells, Incubation, Reagent, etc.); VALUE; DESCRIPTION.
1; Reagent; 2 uL; Nanoluciferase media.
2; Compounds and control; 16 nL; Kalypsis pin tool (Wako USA) equipped with a 1536-well pin head.
4; Reagent; 2 uL; Luciferase enzyme.
6; Detection; Luminescence, ViewLux microplate reader.
NOTES (numbers refer to Sequence numbers above)
1. Medium was collected from the culture flasks of NLuc-expressing S16 cells (80% confluent) prior to cell plating, filtered through a 0.22um filter, and frozen at -20C prior to use. Media was diluted (1:55) and 2 uL was dispensed into all wells of a 1536-well assay plate (solid-bottom white plate; Greiner Bio One, Monroe, NC).
2. A Wako Pin-tool (Wako Automation, Richmond, VA) was used to transfer 16 nL of compounds (consisting of 7-plates in qHTS format, final concentration range 18.3 nM to 114 uM) or control Cilnidipine (final concentration range 623 nM to 80 uM).
3. 15 min. incubation at room temperature protected from light.
4. 2 uL of NLuc substrate (1:100 in Nano-Glo luciferase buffer; Nano-Glo luminescence assay, Promega, Madison, WI) was dispensed for a final assay volume of 4 uL.
5. Plates were centrifuged (121xg, 15 seconds) and incubated for 5 minutes.
6. Samples were read for luminescence on a ViewLux CCD imager (PerkinElmer). Data were normalized to no-enzyme (0% activity) and no-inhibitor (DMSO; 100%) controls and the resulting percent inhibition data were fitted to a 4-parameter Hill equation using NCATS in-house software.
Potency means the concentration at half of the fitted maximal effect.

| Compound | activity, negative = inhibition | Potency |
| --- | --- | --- |
| C=C(C)C1Cc2cc(C(=O)OC3OC(CO)C(O)C(O)C3O)ccc2O1 (stereo not given) | -4.03% (inactive) | – |
| COC(=O)C1=C2Nc3ccccc3C23CCN2CCCC(C(C)O)(C1)C23 (stereo not given) | 0.786% (inactive) | – |
| COc1cc2c(cc1OC)[C@@H]1[C@H](O)[C@@H](OC)C=C3CCN(C2)[C@H]31 | 2.57% (inactive) | – |
| CC/C=C\CCO[C@@H]1O[C@H](CO)[C@@H](O)[C@H](O)[C@H]1O | -3.95% (inactive) | – |
| O=C(NCC(O)CO)c1ccncc1Nc1ccc(I)cc1F (stereo not given) | 3.74% (inactive) | – |
| C=C(C(=O)O)[C@@H]1CC[C@@]2(C)CC[C@H](O)[C@@]2(C(C)=O)C1 | -4.12% (inactive) | – |
| CC1=C(CCC(C)CC(=O)O)[C@@]2(C)CCCC(C)(C)C2CC1=O (stereo not given in full) | 0.862% (inactive) | – |
| Cc1cc(=O)oc2c(C=O)c(O)ccc12 | -10.2% (inactive) | – |
| O=C(/C=C/c1ccc(O)cc1)OC1[C@H](O)CC(O)(C(=O)O)C[C@H]1O (stereo not given in full) | -3.46% (inactive) | – |
| CCN(CC)Cc1ccc(C(=O)N(CCc2ccccc2OC)[C@@H]2CCNC2)cc1 | 0.608% [at 25.7 µM] (inactive) | – |
| C[S+](CC[C@H](N)C(=O)[O-])C[C@H]1O[C@@H](n2cnc3c(N)ncnc32)[C@H](O)[C@@H]1O (stereo not given in full) | 4.14% (inactive) | – |
| C=CC(C)(O)CC/C=C(\C)C(=O)OC1C(O)C(CO)OC(OC(=O)C23CCC(C)(C)CC2C2=CCC4C5(C)CCC(OC6OC(COC7OCC(OC(C)=O)C(O)C7OC7OC(COC(C)=O)C(O)C(O)C7O)C(O)C(O)C6O)C(C)(C)C5CCC4(C)C2(C)C(O)C3O)C1OC1OCC(OC2OCC(O)C(OC3OCC(O)C(O)C3O)C2O)C(O)C1O (stereo not given) | 2.81% [at 6.45 µM] (inactive) | – |
| C=C(C(=O)O)C1CCC2(C)CCC(O)C(=C)C2C1 (stereo not given) | -1.01% (inactive) | – |
| C=C1C(=O)OC2C1CCC(=C)C1CC(OC(C)=O)C(=C)C12 (stereo not given) | -3.07% (inactive) | – |
| COc1c2c(c(CO)c3c1C(=O)OC3)OC1(C)CCC3(O)C(C)(C)OC(=O)CCC3(C)C1C2 (stereo not given) | 2.14% [at 25.7 µM] (inactive) | – |
| C/C=C/C=C/C=C/C(=O)OC1C=C(C=O)C(O)(C(=O)O)C2(C)CCCC(C)(C)C12 (stereo not given) | -1.87% [at 25.7 µM] (inactive) | – |
| CC(=O)O[C@@](C)(C(=O)/C=C/C(C)(C)O)[C@H]1[C@H](O)C[C@@]2(C)[C@@H]3CC=C4[C@@H](C=C(O)C(=O)C4(C)C)[C@]3(C)C(=O)C[C@]12C | -2.24% [at 25.7 µM] (inactive) | – |
| CC(Nc1ncnc2nc[nH]c12)c1cc2cccc(Cl)c2c(=O)n1-c1ccccc1 (stereo not given) | -23.7% (inactive) | – |
| CC12CCC3c4ccc(OC5OC(C(=O)O)C(O)C(O)C5O)cc4CCC3C1CCC2O (stereo not given) | 0% (inactive) | – |
| C=C1C[C@]23C[C@H]1[C@@H](O)C[C@H]2[C@@]12C=C[C@H](O)[C@@](C)(C(=O)O1)[C@H]2[C@@H]3C(=O)O | 1.34% (inactive) | – |

| Compound | activity, negative = inhibition | Potency |
| --- | --- | --- |
| CC1OC(OC2C(C)OC(OC3C(OC(=O)C45CCC(C)(C)CC4C4=CCC6C7(C)CCC(OC8OC(C(=O)O)C(O)C(O)C8OC8OC(CO)C(O)C(OC9OC(C)C(O)C(O)C9O)C8O)C(C)(CO)C7CCC6(C)C4(C)CC5)OC(CO)C(O)C3O)C(O)C2O)C(O)C(O)C1O (stereo not given) | 2.74% [at 11.6 µM] (inactive) | – |
| Cc1nc2sc(C(=O)NCc3ccncc3)c(N)c2c(C)c1Cl | -2.08% (inactive) | – |
| CC(=O)N[C@@H](C(=O)O[C@H]1CCC(C)(C)[C@@H]2CCC3=C(COC3=O)[C@@]12C)C(C)C | -0.326% (inactive) | – |
| CC(C)C(C(=O)N(C)C(C)C(N)=O)N(C)C(=O)C1CCCN1C(=O)/C=C/C=C/C(O)C(C)O (stereo not given) | 0.0969% [at 25.7 µM] (inactive) | – |
| O=C(NCc1cccc(O)c1)c1cc2cc(F)ccc2[nH]1 | 3.95% (inactive) | – |
| Nc1ncnc2c1nc(N)n2[C@@H]1O[C@H](CO)[C@@H](O)[C@H]1O | 4.29% (inactive) | – |
| CC(=O)OCC1(O)CCC2C(COC3OC(CO)C(O)C(O)C3OC(=O)/C=C/c3ccc(O)cc3)=COC(OC(=O)CC(C)C)C21 (stereo not given) | 0.554% [at 25.7 µM] (inactive) | – |
| C=C1C(O)CC2C(C(=O)O)=COC(O[C@@H]3O[C@H](COC(=O)/C=C/c4ccc(O)cc4)[C@@H](O)[C@H](O)[C@H]3O)C12 (stereo not given in full) | -1.64% [at 25.7 µM] (inactive) | – |
| Cc1ncc(CCCN(C)C)cc1Nc1ncc2c(n1)-c1ccc(C(F)(F)F)cc1NC(=S)C2 | -4.42% (inactive) | – |
| Cc1c(C(=O)N2CCOc3ccc(-c4ccc(N)nc4)cc3C2)ccc(S(C)(=O)=O)c1F | -1.79% (inactive) | – |
| CC(=O)OC1C(=O)C2(C)C(O)CC3OCC3(OC(C)=O)C2C(OC(=O)c2ccccc2)C2(O)CC(OC(=O)C(O)C(NC(=O)c3ccccc3)c3ccccc3)C(C)=C1C2(C)C (stereo not given) | -1.41% (inactive) | – |
| Cc1cc(Nc2ccc(NC(=O)c3ccc(Nc4ccnc5ccccc45)cc3)cc2)nc(N)n1 | -13.6% (inactive) | – |
| Cc1cc(O)cc(O[C@@H]2O[C@H](CO)[C@@H](O)[C@H](O)[C@H]2O)c1 | 0.109% (inactive) | – |
| COC(=O)CCc1cc2ccoc2c(OC)c1O[C@@H]1O[C@H](CO)[C@@H](O)[C@H](O)[C@H]1O | 1.68% [at 25.7 µM] (inactive) | – |
| CC1(C)CC2C(C1)C(C)(O)C13CC1(COC3=O)C2O (stereo not given) | -3.08% (inactive) | – |
| Cc1noc(-c2ccc(-c3ccc(CC(=O)O)cc3)cc2)c1NC(=O)O[C@H](C)c1ccccc1 | – | 10.7 µM (active) |
| N#Cc1cc(F)cc(-c2nc(-c3ccccn3)no2)c1 | 0.764% (inactive) | – |
| CC1C=CC2CCCCC2C1CCC1CC(O)CC(=O)O1 (stereo not given) | 1.11% (inactive) | – |
| CC1OC(OCC2OC(OC3CCC4(C)C(CCC5(C)C4CC=C4C6CC(C)(C)CCC6(C(=O)OC6OC(CO)C(O)C(O)C6O)CCC45C)C3(C)CO)C(O)C(O)C2O)C(O)C(O)C1O (stereo not given) | 0% [at 11.6 µM] (inactive) | – |
| C=C1CC[C@H]2[C@@](C)(CCC(O)[C@@]2(C)CO)[C@@H]1CCC1=CCOC1=O (stereo not given in full) | -2.39% (inactive) | – |

— PubChem BioAssay (NCATS)
